Experimental data from PubChem BioAssay (NCATS).
Inconclusive results are not listed. Entries that show only a call come without a potency. Calls of active or inactive are those of the source. Calls come from the whole dose curve; as a rule, active = well fitted inhibition curve with a large enough effect; inconclusive = small, poorly fitted or top-dose-only effect; inactive = flat fitted curve, though single readings scatter.

tested on: W2; assay: qHTS profiling for inhibitors of Plasmodium falciparum proliferation (AID 504749); note: nearly all actives have a fitted effect of over 60% in size; settings: P. falciparum in erythrocytes, SYBR Green DNA, 72 h; series mostly up to 28.7 µM
From the text: NIH National Institute of Allergy and Infectious Diseases [NIAID] NIH Chemical Genomics Center [NCGC] MLPCN Grant: None Assay Provider: Xinzhuan Su, NIAID NCGC Assay Overview: Plasmodium falciparum is a virulent malarial parasite that kills 1-2 million people worldwide each year. Transmitted by mosquitoes, the sporozoite form of the parasite enters the blood stream to infect hepatocytes, where they become merozoites that infect red blood cells (erythrocytes). Within erythrocytes, merozoites begin a […] cycle of growth and division, after which the parasite is released to infect new red blood cells. Gametocytes, which form within erythrocytes as well, circulate in the bloodstream and are ingested by the mosquito, thereby completing the life cycle. To profile malarial isolates for differential chemical responses and to identify inhibitors of malarial growth, an assay that measures P. falciparum growth and replication within erythrocytes was employed. This assay uses a DNA binding fluorescent dye (SYBR Green) to detect parasite DNA following cell lysis. Because mature erythrocytes lack DNA, only Plasmodium-derived DNA is detected.
NCGC Assay Protocol Summary: The SYBR Green viability assay was adapted from a method described previously (Plouffe et al., 2008). For screening 3 ul culture medium was dispensed into 1536 well black clear bottom plates (Aurora Biotechnologies) using a Multidrop Combi (Thermo Fisher Scientific Inc.), 23 nL compounds in DMSO were added by a pin tool (Kalypsys), and 5 ul of erythrocytes infected with P. falciparum (0.3% parasitemia, 2.5% hematocrit final concentration) were added. The plates were incubated at 37 C in a humidified incubator in 5% CO2 for 72 h, and 2 ul lysis buffer (20 mM Tris HCl, 10 mM EDTA, 0.16% saponin, 1.6% triton X, 10X SYBR Green I supplied as 10,000X […] by Invitrogen) was added to each well. The plates were mixed for 25 sec with gentle shaking and incubated overnight at room temperature in the dark. The following morning, fluorescence intensity at 485(14) nm excitation and 535(25) nm emission wavelengths was measured on an EnVision (Perkin Elmer) plate reader. Plate reads were normalized relative to the control inhibitor (0.29 uM artemisinin) and vehicle (DMSO) wells present on each plate and then corrected by an algorithm using vehicle-only control plates at the beginning and end of the compound plate stack.
Potency is the fitted concentration of half-maximal effect.

Structure (SMILES)	Potency
C[C@@H](C(=O)O)c1ccc(-c2ccccc2)c(F)c1	inactive
CN1CCN(CCC=C2c3ccccc3Sc3ccc(S(=O)(=O)N(C)C)cc32)CC1	6.01 µM (active)
C/C=C1\C2C=C(C)CC1(N)c1ccc(=O)[nH]c1C2 (stereo not given)	inactive
CC(C)(O)c1ccccc1CC[C@H](SCC1(CC(=O)O)CC1)c1cccc(/C=C/c2ccc3ccc(Cl)cc3n2)c1	inactive
CC(=O)[C@H]1CC[C@H]2C3CC=C4C[C@@H](O)CC[C@]4(C)C3CC[C@]12C (stereo not given in full)	inactive
O=C(CC1NCCC[C@H]1O)Cn1cnc2cc(Br)c(Cl)cc2c1=O (stereo not given in full)	0.675 µM (active)
CCCCC(=O)N(Cc1ccc(-c2ccccc2-c2nn[nH]n2)cc1)C(C(=O)O)C(C)C (stereo not given)	15.1 µM (active)
CC(C)C[C@@H](NC(=O)[C@H](Cc1ccccc1)NC(=O)c1cnccn1)B(O)O	0.0757 µM (active)
COC(=O)[C@@H]1[C@@H]2C[C@H]3c4[nH]c5ccccc5c4CCN3C[C@@H]2CC[C@@H]1O	inactive
O=C1c2cccc3c2[C@@H](CCC3)CN1[C@@H]1CN2CCC1CC2	6.75 µM (active)
